Screening results as filed in PubChem BioAssay.
In the library only some 13% were active in any assay of this set; here they are far more common.
USP30 inh: inhibitors of human USP30 deubiquitinase. Ubiquitin carboxyl-terminal hydrolase 30 (Homo sapiens), Q70CQ3. purified USP30, Ub-rhodamine cleavage fluorescence. inhibition, % at 25 µM. actives 5.3% (n = 47,000)
USP17 block: inhibitors of human USP17 deubiquitinase | Ubiquitin carboxyl-terminal hydrolase 17-like protein 5 (Homo sapiens), A8MUK1 | purified USP17, Ub-rhodamine cleavage fluorescence, 3 h | inhibition, % at 50 µM | actives 6.5% (n = 47,000) | AID 1645855, 2021
USP28 inh: inhibitors of human USP28 deubiquitinase. Ubiquitin carboxyl-terminal hydrolase 28 (Homo sapiens), Q96RU2. purified USP28, Ub-rhodamine cleavage fluorescence, 30 min. inhibition, % at 25 µM. actives 3% (n = 47,000)
Target sequence (Q96RU2 whole entry, looked up): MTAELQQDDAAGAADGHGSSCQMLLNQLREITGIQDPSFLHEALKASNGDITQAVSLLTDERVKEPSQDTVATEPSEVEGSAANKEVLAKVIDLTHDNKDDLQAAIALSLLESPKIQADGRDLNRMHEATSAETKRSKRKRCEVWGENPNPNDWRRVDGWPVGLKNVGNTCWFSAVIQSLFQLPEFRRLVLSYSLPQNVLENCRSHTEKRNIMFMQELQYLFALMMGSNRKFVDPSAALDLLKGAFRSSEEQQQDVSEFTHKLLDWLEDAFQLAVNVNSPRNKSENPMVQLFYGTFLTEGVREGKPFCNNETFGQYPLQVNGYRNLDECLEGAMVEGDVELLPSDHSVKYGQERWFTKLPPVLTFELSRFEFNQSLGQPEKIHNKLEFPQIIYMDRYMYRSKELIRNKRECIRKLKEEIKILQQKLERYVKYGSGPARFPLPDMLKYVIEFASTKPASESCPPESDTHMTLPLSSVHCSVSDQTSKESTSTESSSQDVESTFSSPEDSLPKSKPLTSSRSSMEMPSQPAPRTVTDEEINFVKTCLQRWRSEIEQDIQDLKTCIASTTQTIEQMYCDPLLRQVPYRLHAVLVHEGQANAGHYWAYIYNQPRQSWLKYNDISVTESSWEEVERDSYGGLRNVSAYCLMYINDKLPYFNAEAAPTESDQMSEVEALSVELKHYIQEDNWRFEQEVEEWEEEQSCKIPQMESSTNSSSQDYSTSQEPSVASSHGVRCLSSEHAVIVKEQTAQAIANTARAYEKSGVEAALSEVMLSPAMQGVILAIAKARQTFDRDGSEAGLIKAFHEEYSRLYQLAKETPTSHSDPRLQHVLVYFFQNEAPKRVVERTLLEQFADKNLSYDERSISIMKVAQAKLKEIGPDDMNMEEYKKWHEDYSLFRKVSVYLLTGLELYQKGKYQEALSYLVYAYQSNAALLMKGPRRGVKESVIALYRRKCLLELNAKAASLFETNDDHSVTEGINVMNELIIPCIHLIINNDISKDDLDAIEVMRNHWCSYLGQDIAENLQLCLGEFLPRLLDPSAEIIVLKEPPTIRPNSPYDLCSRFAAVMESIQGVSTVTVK
USP8 block: inhibitors of human USP8 deubiquitinase; Ubiquitin carboxyl-terminal hydrolase 8 (Homo sapiens), P40818; purified USP8, Ub-rhodamine cleavage fluorescence, 30 min; inhibition, % at 20 µM; actives 4.2% (n = 47,000); AID 1645853, 2021
Numbers without * were called inactive; i = inactive; · = no result shown. No stated cut-off is given here; in the data, active means inhibition above about 30%; inactive means the rest.

SMILES	USP30 inh	USP17 block	USP28 inh	USP8 block
COCCN(Cc1cc2cc(C)ccc2[nH]c1=O)S(=O)(=O)c1ccc(Cl)cc1	28	33*	8	-28
CNC1C(OC2C(OC3C(O)C(O)C(N=C(N)N)C(O)C3N=C(N)N)OC(C)C2(O)C=O)OC(CO)C(O)C1O (configuration not stated)	9	-6	-5	0
O=C(NCCCN1CCc2ccccc2C1)c1cc2c(s1)CS(=O)(=O)C2	-26	62*	41*	46*
O=[N+]([O-])c1ccc(C(c2ccc[nH]2)c2ccc[nH]2)cc1	-55	37*	-1	-22
COc1ccc(CNC(=O)c2ccc(N3CCOCC3)c([N+](=O)[O-])c2)cc1	16	-5	8	-77
C=C(CCC(C)(C)/C=C/CC/C(C)=C/COC(COP(=O)(O)O[C@@H]1OC(C(N)=O)[C@@](C)(O)[C@H](OC(N)=O)C1O[C@@H]1OC(CO[C@@H]2OC(CO)[C@H](O)[C@H](O)C2O)[C@H](O[C@@H]2OC(CO)[C@H](O[C@@H]3OC(C(=O)NC4=C(O)CCC4=O)[C@H](O)[C@H](O)C3O)[C@H](O)C2NC(C)=O)C(O)[C@@H]1NC(C)=O)C(=O)O)CC1C(=C)CCCC1(C)C (some centres not stated)	-137	-8	44*	-91
CC(C)NC(=O)COc1ccccc1-c1nnc(-c2ccccc2)o1	50*	30	21	1
COc1ncccc1C(=O)N1C[C@H]2CC[C@@H](Nc3cnccn3)[C@H]2C1	0	3	-1	-1
CC(C)NS(=O)(=O)c1ccc(C(=O)Nc2ccc(-c3nc4ccccc4o3)cc2)cc1	-150	10	-28	-13
Cc1ccccc1NC(=O)CN1C(=O)C2CCCN2C(=O)c2ccc(F)cc21 (configuration not stated)	-5	2	-4	3
Cc1ccc(S(=O)(=O)Nc2cccc(-c3nc4cccnc4s3)c2)cc1C	47*	29	17	20
Cc1ccc(NCc2cc3c(-c4ccc(F)cc4)nn(-c4ccccc4)c3[nH]c2=O)cc1C	-100	7	-21	77*
COc1ccc(/C=C/C(=O)Nc2nc3n(n2)C(c2ccccc2)CC(=O)N3)cc1 (configuration not stated)	31*	12	3	73*
O=C(Cn1c(=O)c2ccccc2n(CC(=O)Nc2ccc(F)c(Cl)c2)c1=O)NCc1ccco1	45*	62*	39*	44*
CCOC(=O)N1CCC(NC(=O)c2cn(-c3ccc(C)cc3)nn2)CC1	·	60*	·	2
Nc1c(-c2nc3ccccc3[nH]2)c2nc3ccccc3nc2n1Cc1cccc(Cl)c1	-14	46*	36*	16
Cc1ccc(C)c(NC(=O)Cn2c3ncccc3c(=O)n2-c2ccccc2)c1	45*	·	5	-4
O=C(/C=C/c1ccccc1)Nc1c2c(nc3c1CCC3)CCCC2	40*	21	11	11
O=c1c2c(ccn1Cc1cc(F)ccc1F)ccn2Cc1cccnc1	8	-7	68*	6
O=C(OCC(=O)N1CCc2ccccc21)c1cc([N+](=O)[O-])ccc1NCCO	·	60*	·	-5
CC1CCN(S(=O)(=O)c2ccc(C(=O)Nc3ccc(S(N)(=O)=O)cc3)cc2)CC1	68*	10	21	13
O=C(NCc1ccc(F)cc1Cl)c1csc(C(=O)N2CCCC2)n1	-11	-5	27	-2
Cc1ccc(NC(=O)Cc2nnc3c(-c4nc(C5CC5)no4)cccn23)cc1	36*	52*	29	97*
CC1=C(C(N)=O)C(c2ccc(C)o2)n2nc(-c3cccc(Cl)c3)nc2N1 (configuration not stated)	-29	-11	-8	-14
CC(=O)N1CCCCC1c1cc(-c2ncc(C)[nH]2)nc(C)n1 (configuration not stated)	9	9	0	7
SMILES	USP30 inh	USP17 block	USP28 inh	USP8 block
COc1ccc(NC(=O)Cn2c(=O)n(CCC(=O)NC3CCCC3)c(=O)c3ccccc32)cc1Cl	12	5	4	-5
COc1cccc(CNC(=O)c2ccccc2OCc2ccccc2)c1	41*	31*	19	10
CN1C(=O)COc2cc(-c3noc(C(=O)NCc4ccccc4)n3)ccc21	19	44*	7	10
COc1ccc(NC(=O)CCCCn2c(=O)c3ccccc3n(Cc3cccc([N+](=O)[O-])c3)c2=O)cc1	10	33*	17	21
CCCOc1ccc(/C(O)=C2\C(=O)C(=O)N(CCN(C)C)C2c2ccccc2)cc1 (configuration not stated)	4	-6	-6	1
CC(=O)c1cccc(S(=O)(=O)NCc2cnn3ccccc23)c1	-1	2	3	-39
c1ccc(-n2ncc3c(NCC4CCCO4)ncnc32)cc1 (configuration not stated)	31*	15	6	16
CN(C(=O)[C@H]1[C@@H]2C[C@@H]3[C@H]1C(=O)O[C@@H]3C2)c1ccccc1Cl	0	1	-4	6
O=C(NCCc1ccc(Cl)cc1)c1ccc(CNS(=O)(=O)c2ccccc2)cc1	84*	1	60*	11
CC(=O)Nc1cccc(NC(=O)c2nc3ccccc3n(C)c2=O)c1	8	0	7	-104
O=C(NCc1cnn2ccccc12)c1ccc2nc[nH]c2c1	-56	-2	-2	-23
CCC(=O)Nc1nc2ccc(NC(=O)Cc3ccc(OC)c(OC)c3)cc2s1	4	36*	-4	-1
O=C(COC(=O)C(Cc1c[nH]c2ccccc12)NC(=O)c1ccccc1Cl)Nc1ccc([N+](=O)[O-])cc1C(F)(F)F (configuration not stated)	-2	-1	-3	57*
c1ccc2ncc(CN3CCC[C@H]3c3nc(-c4ccc(-n5ccnc5)nc4)no3)cc2c1	-19	41*	-11	14
Cc1ccc(NC(=O)C2CCN(c3nc4nc[nH]c(=O)c4s3)CC2)cc1F	-119	-89	-51	39*
COc1ccc(CC(=O)Nc2cc(N3CCCS3(=O)=O)ccc2C)cc1	25	20	12	13
CCCCCc1cc(O)c2c(ccc3c(O)c4c(cc32)C(C)(C)c2cc(O)cc(O)c2C4=O)c1	-17	31*	10	1
CC(OC(=O)c1ccc2c(=O)n3c(nc2c1)CCCCC3)C(=O)Nc1ccc2c(c1)OCO2 (configuration not stated)	-10	7	1	4
Cc1ccc(-c2cc(C(F)F)n3ncc(C(=O)Nc4ccc(O)cc4)c3n2)cc1	20	35*	6	60*
Cc1nc2ccc(NC(=O)c3cccc(NS(=O)(=O)c4ccccc4)c3)cc2s1	-15	-24	22	-17
O=C(Nc1ccc(OCc2ccccc2)cc1)NC1Cc2ccccc2C1	18	8	-4	8
c1ccc(Cc2nnc(N3CCOCC3)c3ccccc23)cc1	26	13	34*	11
O=C(CC1N=C(N2CCN(c3ccccc3)CC2)NC1=O)Nc1ccccc1 (configuration not stated)	16	29	6	3
CCC(C)n1nnc2cc(S(=O)(=O)N3CCC(C(=O)NCc4ccco4)CC3)ccc21 (configuration not stated)	-15	-15	-9	-2
O=C(NCC1CCCO1)c1c(O)c2cccc3c2n(c1=O)CC3 (configuration not stated)	-4	1	-3	1
CC(C)(C)NC(=O)CN1C(=O)COc2cc(S(=O)(=O)N3CCCC3)ccc21	-8	2	4	0
O=C(Nc1ccccc1)N1CCC2(CN(Cc3ccccc3F)C2)C1	-3	-15	-3	-44
Cc1cccc(-c2nnc(SCC(=O)Nc3ccc4[nH]c(=O)[nH]c4c3)n2C)c1	11	14	2	-11
